# Measurements taken from PubChem BioAssay AID709 (SRMLSC, 2007).
# About 3,600 (5.5%) of roughly 65,000 compounds were called active. The full list was thinned out, with actives kept by preference. Unmarked numbers belong to inactive results.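 The calls were made as follows: active = at 10 µM, mean starting fluorescence two-fold or more over control wells; inactive = the rest.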
# Assay: intrinsic fluorescence of library compounds, ex339/em460 – biochemical, MLSMR library, data from DPM-DC assay, artefact control, profiling panel (AID 709);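 also: signal is the first read of a kinetic run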
# Conditions: compound autofluorescence, ex339/em460 nm, NADH buffer; at 10 µM; active compounds read high; 1 = no-compound wells, NADH background
row,SMILES,fluorescence fold increase
1,CCc1c(C)nc(N2CCN(Cc3ccccc3)CC2)[nH]c1=O,1.06
2,Cc1cc(C)nc(NC(=O)C(C)N2C(=O)c3ccccc3C2=O)n1 (configuration not stated),1.09
3,Cc1occc1C(=O)Nc1nnc(C2CCCCC2)s1,1.04
4,COc1ccc(-n2ncc3c(N4CCCc5ccccc54)ncnc32)cc1,2.48 (active)
5,COc1ccc(-c2nn3c(-c4ccccc4)nnc3s2)cc1OC,1.69
6,c1ccc(-c2cn3cccnc3n2)cc1,2.51 (active)
7,O=C(Nc1ccc(Oc2ccccc2)cc1)c1ccco1,1.11
8,COC(=O)C(C)Sc1ccc2nnc(-c3cccc(F)c3)n2n1 (configuration not stated),2.06 (active)
9,CC(CNC(=O)c1ccc(Br)o1)NC(=O)c1ccc(Br)o1 (configuration not stated),1.02
10,CCOc1ccccc1-n1c(SCC(=O)NCc2ccco2)nnc1-c1ccncc1,1.07
11,CS(=O)(=O)N1CCN(C(=O)c2cc3ccccc3oc2=O)CC1,1.14
12,COCCNc1nc(-n2nc(C)cc2C)nc2sc3c(c12)CCCC3,3.57 (active)
13,NC(=O)CSc1oc(-c2cccs2)nc1S(=O)(=O)c1ccccc1,1.22
14,C=CCSC1=C(C#N)C(c2cc(Br)c(O)c(OC)c2)CC(=O)N1 (configuration not stated),1.07
15,CCOc1ccccc1N(CC(=O)Nc1ccccc1C(=O)OC)S(C)(=O)=O,1.11
16,CCN1CCc2c(C#N)c(NCc3ccccc3)nc(NCCO)c2C1,2.3 (active)
17,Cc1nn2c3cc(N4CCOCC4)ccc3nc2c2ccccc12,1.11
18,O=C(C1CCN(S(=O)(=O)Cc2ccccc2)CC1)N1CCCc2ccccc21,1.08
19,CC1(C)CC(=O)c2cc(OCC(=O)NCC3CCCO3)ccc2O1 (configuration not stated),5.06 (active)
20,Cc1ccc(Cn2c(C)nc3c(c2=O)c2nc4ccccc4nc2n3Cc2ccco2)cc1,2.34 (active)
21,O=c1c(-c2ccccc2)coc2c(CN3CCOCC3)c(O)ccc12,2.45 (active)
22,CCOc1cc(C(=S)N2CCOCC2)ccc1O,1.04
23,Cn1c2c(c(=O)n(C)c1=O)C(c1ccc(O)cc1)Nc1ccccc1O2 (configuration not stated),1.08

row,SMILES,fluorescence fold increase
1,Cc1ccc(S(=O)(=O)c2nc(NCCCn3ccnc3)sc2Cl)cc1,1.12
2,CC(=O)N=c1ncn(CC(COC(C)=O)OC(C)=O)c2nc[nH]c12 (configuration not stated),1.07
3,Cc1ccc(C(=O)NCC2CCCO2)o1 (configuration not stated),1.14
4,C=CCNC(=O)CCCOc1cccc(C)c1,1.09
5,O=C1CCCc2c1[nH]c1ccc(Br)cc21,1.13
6,Cn1c(CCN2CCCCCC2)nc2cc(NC(=O)Nc3ccccc3)ccc21,1.24
7,COC(=O)c1cn(CC(=O)NCc2cccs2)c2ccccc12,1.12
8,Cc1occc1C(=O)Nc1nnc(-c2ccncc2)s1,2.2 (active)
9,C[N+]1(CCNC(=O)/C=N/O)CCCCC1,1.1
10,COc1ccc(S(=O)(=O)Nc2ccc3c(c2)OCO3)cc1Cl,1.03
11,COc1cc2cc(CN(CCN3CCCC3)C(=O)Nc3ccccc3Cl)c(=O)[nH]c2cc1OC,2.13 (active)
12,COc1ccc(S(=O)(=O)N(CCCN2CCCC2=O)Cc2cc3c(C)ccc(C)c3[nH]c2=O)cc1,1.97
13,CCOc1ccc(C2C(C(=O)NC)=C(C)Nc3nc4ccccc4n32)cc1OC (configuration not stated),1.15
14,CC12CN3CC(C)(CN(C1)C3c1ccc(Cl)cc1Cl)C2=O (configuration not stated),1.04
15,Cc1nc(NCc2ccccc2)c(C(N)=O)c2c1COC(C)(C)C2,1.89
16,COC(=O)c1ccc(Oc2nc(Nc3ccc(F)cc3)nc(N3CCCC3)n2)cc1,1.09
17,CCOC(=O)c1ccc(CS(=O)c2ccc(Cl)cc2)o1 (configuration not stated),1.02
18,O=C(Nc1ccccc1)Nc1ccccc1C(=O)NCc1ccco1,1.65
19,O=C(N1CCOCC1)N(Cc1ccccc1)c1ccccn1,1.08
20,COC(=O)c1ccc2c(=O)n(CC3CCCO3)c(=S)[nH]c2c1 (configuration not stated),1.06
21,Cc1ccccc1NC(=O)Cc1nnc(SCC(=O)N2CCN(c3ccccc3)CC2)n1C,1
22,CCOc1ccc2nc(N3CCCN(C(=O)Nc4ccccc4C)CC3)c(C#N)cc2c1,1.7
23,O=C(Oc1ccccc1)c1ccc2nccnc2c1,1.04

row,SMILES,fluorescence fold increase
1,OCc1n[nH]c(CO)n1,1.04
2,N#Cc1c(N)sc2c1CCN(C(=O)OCc1ccccc1)C2,1.12
3,O=c1[nH][nH]c(=O)c2cc(N3CCCC3)ccc12,2.65 (active)
4,Fc1ccc2[nH]c3c(N4CCSCC4)ncnc3c2c1,1.68
5,COc1ccc(N2C(=O)CCC(C(=O)Nc3ccccn3)C2c2ccc(OC)c(OC)c2)cc1 (configuration not stated),0.92
6,CC(=O)Nn1cc2c(=O)n(C)c(=O)n(C)c2c1,1.03
7,COc1ccc(CCn2c(=N)c(C(=O)NCc3ccco3)cc3c(=O)n4cccc(C)c4nc32)cc1,1.64
8,CCOC(=O)N1CCN(C(=O)c2cc3c(-c4ccc(Cl)cc4)nn(C)c3s2)CC1,1.19
9,COCCNC(=S)c1ccc(OC)cc1,1.02
10,NC(=O)CSC1=Nc2ccccc2C2=NC(CCC(=O)NCc3ccc(F)cc3)C(=O)N12 (configuration not stated),3.51 (active)
11,COCCCn1c2nc3ccccc3nc2c2c(=O)n(Cc3ccc(Cl)cc3)c(C)nc21,3.88 (active)
12,Cc1ccc(N(C(=O)CC2NC(=O)NC2=O)C2(C(=O)NC3CCCC3)CCCCC2)cc1 (configuration not stated),1.11
13,COc1ccccc1NC1=NC(c2ccc(Cl)cc2)N=C(N)N1 (configuration not stated),1.03
14,CCNCc1cc2cc(C)ccc2[nH]c1=O,1.39
15,O=C(Cn1nnc(-c2ccc3c(c2)OCO3)n1)NCc1ccco1,1.15
16,Cc1ccc(-c2c3c(=O)n(C)c(=O)n(C)c3cn2-c2ccccc2O)cc1,3.24 (active)
17,c1coc(CNc2ncnc3ccccc23)c1,1.1
18,CCOC(=O)c1[nH]c2ccc(OC)cc2c1NC(=O)N1CCOCC1,3.83 (active)
19,CCOC(=O)N1CCN(Cc2oc(CO)cc(=O)c2O)CC1,1.04
20,COc1cccc(-c2cc3nc4c(c(N5CCC6(CC5)OCCO6)n3n2)CCCC4)c1,1.74
21,CCc1cc(=O)oc2cc(OCC(=O)N3CCCc4ccccc43)ccc12,1.26
